According to PubChem BioAssay AID488854 (National Center for Advancing Translational Sciences (NCATS), 2010):
Records with an inconclusive call do not appear. Calls of active or inactive are those of the source. Calls follow the shape of the dose curve; as a rule, active = well fitted activation curve with a large enough effect; inconclusive = small, poorly fitted or top-dose-only effect; inactive = no such curve, though single readings can be large or run the other way.

Molecular target: Lysosomal acid glucosylceramidase (Homo sapiens) (UniProt P04062)
Sequence (P04062 whole entry N409S): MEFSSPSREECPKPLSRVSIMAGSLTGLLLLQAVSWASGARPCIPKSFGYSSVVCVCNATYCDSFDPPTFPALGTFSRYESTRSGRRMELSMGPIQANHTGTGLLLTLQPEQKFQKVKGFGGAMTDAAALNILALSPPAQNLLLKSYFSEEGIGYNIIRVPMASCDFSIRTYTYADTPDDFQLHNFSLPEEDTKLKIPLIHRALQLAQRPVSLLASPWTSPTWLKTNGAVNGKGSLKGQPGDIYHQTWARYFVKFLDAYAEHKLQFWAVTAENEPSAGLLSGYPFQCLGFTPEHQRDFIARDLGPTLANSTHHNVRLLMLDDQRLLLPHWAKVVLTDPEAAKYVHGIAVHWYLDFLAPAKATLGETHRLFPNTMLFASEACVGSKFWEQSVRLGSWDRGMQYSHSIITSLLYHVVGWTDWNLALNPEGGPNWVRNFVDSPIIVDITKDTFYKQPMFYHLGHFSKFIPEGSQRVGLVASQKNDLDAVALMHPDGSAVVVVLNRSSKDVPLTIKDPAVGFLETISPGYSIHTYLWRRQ
Assay: qHTS Assay for Inhibitors and Activators of N370S glucocerebrosidase as a Potential Chaperone Treatment of Gaucher Disease: Confirmation for Probe SAR
Conditions: N370S GC spleen homogenate, 4MU-glucoside fluorescence; series mostly up to 57.5 µM
Text: NIH Chemical Genomics Center [NCGC] NIH Molecular Libraries Probe Production Centers Network [MLPCN] MLPCN Grant: MH086442-01 Assay Submitter (PI): Wei Zheng Glucocerebrosidase (GC) catalyzes the hydrolysis of beta-glucocerebroside to glucose and ceramide in lysosomes. Mutations in the glucocerebrosidase gene result in Gaucher disease, an autosomal recessive lysosomal storage disorder. Many of the mutations encountered in patients with Gaucher disease are missense alterations that may cause misfolding, decreased stability and/or mistrafficking of this lysosomal protein. […] These inhibitors include iminosugar analogs and three non-iminosugar inhibitors identified from a previous HTS of 62,000 compounds with the wild type recombinant enzyme. However, the enhancement of enzyme activity by the chaperone action of an enzyme inhibitor must be balanced against the direct inhibition of the enzyme. An enzyme activator could also function as a chaperone by binding to the enzyme and helping to correct its misfolding and mistrafficking. While activators for GC have not yet been identified, they may have better therapeutic potential than inhibitors. Therefore the discovery and development of chemical activators may provide a new strategy for the chaperone therapy. We have optimized a new assay using N370S mutant GC derived from the spleen of a Gaucher patient. […] In addition, the MLPCN compound library has expanded, which increases the chance of finding new and better probes.
NCGC Assay Protocol Summary: This is a fluorogenic enzyme assay with 4-methylumbelliferyl-beta-D-glucopyranoside as the substrate and N370S glucocerebrosidase from human spleen homogenate as the enzyme preparation. Upon the hydrolysis of this fluorogenic substrate, the resulting product, […] which can be detected by a standard fluorescence plate reader. Data were normalized to the controls for basal activity (without enzyme) and 100% activity (with enzyme). The AC50 values were determined from concentration-response data modeled with the standard Hill equation. Assay buffer: 50 mM citric acid (titrated with potassium phosphate to pH 5.0), 100 mM potassium chloride, 10 mM sodium chloride, 1 mM magnesium chloride, 0.01% Tween-20. 1536-well assay protocol: (1) Add 2 ul/well of spleen homogenate (27 ug final) (2) Add 23 nL compounds in DMSO solution. The final titration was 0.5 nM to 58 uM. (3) Add 2 ul of substrate (1 mM final) (4) Incubate at 37C for 40 min. (5) Add 2 ul stop solution (1M NaOH and 1M Glycine mixture, pH 10) (6) Detect the assay plate in a ViewLux plate reader (PerkinElmer) with Ex=365 nm and Em=440nm. Keywords: Glucocerebrosidase, beta-glucosidase, Gaucher Disease, pharmacological chaperone, chaperone therapy, high throughput screening, glucocerebrosidase inhibitor, MLSMR, MLSCN, NIH Roadmap, qHTS and NCGC

`Cc1cc(C)n2ncc(C(=O)NCC(C)C)c2n1` was tested. Which Potency did it give?
The Potency was 25.9 µM (active).

How did the Potency turn out when `Cc1cc(C)n2ncc(C(=O)NCc3ccccc3)c2n1` was run?
The Potency was 32.6 µM (active).

Which Potency does the source give for `COc1ccc(NC(=O)c2cnn3c(C)cc(C)nc23)cc1Cl` here?
The Potency was 2.06 µM (active).

How did the Potency turn out when `Cc1cc(C)n2ncc(C(=O)Nc3ccc(S(C)(=O)=O)cc3)c2n1` was run?
The Potency was “inactive”.

Which Potency does the source give for `Cc1cc(C)n2ncc(C(=O)Nc3ccccc3)c2n1` here?
Its Potency is 5.17 µM (active).

For `Cc1cc(C)n2ncc(C(=O)Nc3ccc(Br)cc3)c2n1`, which Potency is on record?
The Potency was 2.31 µM (active).

With `CCCCN(CCCNC(=S)NCCCc1cnc[nH]1)c1ccc(Br)cn1` as the compound, how does the Potency read?
Its Potency is “inactive”.
